# From PubChem BioAssay
# Several values for one entry are separate records, joined by “and”; a condition that tells them apart may be missing. Equal values may be shown once. Activity calls are given as the source filed them.
# What was measured:
# [1] = E. coli DRC41 culture turbidity changes, primary screen, E. coli filamentation inducer project, strain DRC41, OD650, 48 h (AID 1152);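 also: E. coli MC1000 strain DRC41 lacking acrAB efflux pump and sulA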; conditions: E. coli DRC41 (acrAB sulA), higher = more signal, called active from +8 up or from −8 down
# [2] = small-molecule binders of probe aLefty1, primary screen, biochemical, small-molecule microarray, 635/667 nm fluorescence (AID 1153); conditions: higher = more signal;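 also: score merges spot fluorescence with signal-to-noise ratio from the scanned slide images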
# [3] = PSAC antagonists in infected red cells, primary screen, cell-based, P. falciparum Indochina, OD700, 1 h (AID 1154); conditions: P. falciparum Indochina infected RBC osmotic lysis, higher = more signal, called active from +8 up or from −8 down
# [4] = PSAC antagonists in infected red cells, primary screen, cell-based, P. falciparum Indochina, OD700, 2 h (AID 1155);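 also: lysis reports solute entry through the parasite surface anion channel PSAC; channel blockers reduce lysis of infected cells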; conditions: P. falciparum Indochina infected erythrocytes, osmotic lysis OD700; higher = more signal, called active from +8 up or from −8 down
# [5] = osmotic lysis modulators in infected erythrocytes, primary screen, PSAC antagonist project, cell-based, P. falciparum Indochina, OD700, 3 h (AID 1156); conditions: higher = more signal, called active from +8 up or from −8 down
# [6] = PSAC antagonists in infected red cells, primary screen, cell-based, P. falciparum Indochina, OD700, 18 h (AID 1157); conditions: P. falciparum Indochina infected erythrocytes, osmotic lysis OD700, 18 h; higher = more signal, called active from +8 up or from −8 down
# [7] = modulators of S6 phosphorylation in cells, primary screen, cell-based, A549, cytoblot, luminescence, serum-stimulated (AID 1158); conditions: A549 phospho-S6 cytoblot, 5 h, higher = more signal;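 also: serum-stimulated A549 lung adenocarcinoma cells; signal is phosphorylated S6 detected by cytoblot immunostaining with HRP secondary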
# [8] = target: NADPH oxidase 2 (Homo sapiens) (UniProt P04839); assay: NOX2-dependent H2O2 signal modulators, primary screen, NOX inhibitor project, cell-based, HEK293-NOX2, PMA-stimulated, Amplex Red fluorescence (AID 1159); conditions: 45 min, higher = more signal, called active from +8 up or from −8 down; also: test concentration not given here
# [9] = target: NADPH oxidase 4 (Homo sapiens) (UniProt Q9NPH5); assay: NOX4-dependent H2O2 signal modulators, primary screen, NOX inhibitor project, cell-based, HEK293-NOX4, tetracycline-induced, Amplex Red fluorescence (AID 1160); conditions: 45 min, higher = more signal, called active from +8 up or from −8 down
# [10] = target: NADPH oxidase 5 (Homo sapiens) (UniProt Q96PH1); assay: NOX5-dependent H2O2 signal modulators, primary screen, NOX inhibitor project, cell-based, HEK293-NOX5, Amplex Red fluorescence (AID 1161); conditions: HEK293-NOX5, ionomycin, 45 min, higher = more signal
# [11] = A549 cell viability effects, profiling panel, calcein-AM fluorescence, 48 h, basal (AID 1162); conditions: higher = more signal; also: test concentration not given here
# [12] = adipocyte viability effects, profiling panel, cell-based, 3T3-L1 adipocytes, calcein-AM fluorescence, 48 h, basal (AID 1163); conditions: 3T3-L1 adipocytes viability, higher = more signal; also: test concentration not given here
# [13] = HepG2 cell viability effects, profiling panel, calcein-AM fluorescence, 48 h, basal (AID 1164); conditions: higher = more signal; also: test concentration not given here
# [14] = MM1S cell viability effects, profiling panel, calcein-AM fluorescence, 48 h, basal (AID 1165); conditions: higher = more signal;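 also: viability of MM1S multiple myeloma cells under basal unstimulated conditions; test concentration not given here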
# [15] = basal RPMI8226 viability, no added stimulus, profiling panel, cell-based, calcein-AM fluorescence, 48 h, PK04 Diversity Set (AID 1166); conditions: RPMI8226 myeloma viability, higher = more signal;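 also: cells grown under basal conditions without added stimulus; test concentration not given here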
# [16] = basal HepG2 mitochondrial membrane potential changes, profiling panel, cell-based, JC-1 fluorescence, 24 h, 100 nL compound (AID 1167); conditions: higher = more signal; also: test concentration not given here
# [17] = basal 3T3-L1 adipocyte mitochondrial potential changes, profiling panel, cell-based, JC-1 fluorescence, 3T3-L1 adipocytes, 24 h, 100 nL compound (AID 1168); conditions: JC-1 mitochondrial fluorescence, higher = more signal, called active from +8 up or from −8 down; also: test concentration not given here
# [18] = basal RPMI8226 mitochondrial membrane potential changes, profiling panel, cell-based, JC-1 fluorescence, 24 h, 100 nL compound (AID 1169); conditions: RPMI8226 myeloma, JC-1 mitochondrial potential fluorescence, higher = more signal; also: test concentration not given here
# [19] = basal MM1S mitochondrial membrane potential changes, profiling panel, cell-based, JC-1 fluorescence, 24 h, 100 nL compound (AID 1170); conditions: higher = more signal; also: test concentration not given here
# [20] = A549 lung cancer cell viability effects, profiling panel, resazurin fluorescence, 24 h, PK04 Diversity Set (AID 1171); conditions: higher = more signal, called active from +8 up or from −8 down; also: test concentration not given here
# Chain of NADPH oxidase 2 (Homo sapiens) (P04839 whole entry, looked up): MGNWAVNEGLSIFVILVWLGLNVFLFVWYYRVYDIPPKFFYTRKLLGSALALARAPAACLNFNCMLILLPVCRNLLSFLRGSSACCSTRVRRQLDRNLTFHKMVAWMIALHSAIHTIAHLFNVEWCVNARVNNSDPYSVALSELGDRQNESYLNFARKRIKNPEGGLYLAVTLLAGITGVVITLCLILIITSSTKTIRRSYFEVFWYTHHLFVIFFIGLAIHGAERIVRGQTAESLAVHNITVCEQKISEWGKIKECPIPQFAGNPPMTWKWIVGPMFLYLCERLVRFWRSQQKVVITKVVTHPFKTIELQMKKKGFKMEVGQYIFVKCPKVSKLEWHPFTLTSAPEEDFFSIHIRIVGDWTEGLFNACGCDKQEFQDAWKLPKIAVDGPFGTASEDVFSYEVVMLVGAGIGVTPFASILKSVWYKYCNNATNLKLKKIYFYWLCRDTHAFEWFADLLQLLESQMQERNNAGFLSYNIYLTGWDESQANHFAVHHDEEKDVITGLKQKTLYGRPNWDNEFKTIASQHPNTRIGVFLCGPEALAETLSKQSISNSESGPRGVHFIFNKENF
# Chain of NADPH oxidase 4 (Homo sapiens) (Q9NPH5 whole entry, looked up): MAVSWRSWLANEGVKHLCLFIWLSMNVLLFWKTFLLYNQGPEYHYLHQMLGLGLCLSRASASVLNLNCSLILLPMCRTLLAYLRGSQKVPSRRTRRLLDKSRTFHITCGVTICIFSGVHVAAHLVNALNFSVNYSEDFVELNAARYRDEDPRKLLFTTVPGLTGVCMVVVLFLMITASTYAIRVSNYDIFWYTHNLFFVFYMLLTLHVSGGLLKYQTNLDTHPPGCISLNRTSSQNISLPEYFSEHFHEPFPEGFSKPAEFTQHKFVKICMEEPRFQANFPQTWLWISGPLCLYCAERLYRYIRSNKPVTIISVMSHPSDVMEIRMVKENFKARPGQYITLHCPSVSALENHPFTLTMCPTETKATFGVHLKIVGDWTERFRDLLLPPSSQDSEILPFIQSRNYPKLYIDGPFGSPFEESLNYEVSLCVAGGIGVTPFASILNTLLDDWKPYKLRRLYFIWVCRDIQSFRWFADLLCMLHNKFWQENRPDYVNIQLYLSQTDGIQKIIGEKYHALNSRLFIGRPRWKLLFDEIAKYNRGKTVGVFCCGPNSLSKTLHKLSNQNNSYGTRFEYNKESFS
# Chain of NADPH oxidase 5 (Homo sapiens) (Q96PH1 whole entry, looked up): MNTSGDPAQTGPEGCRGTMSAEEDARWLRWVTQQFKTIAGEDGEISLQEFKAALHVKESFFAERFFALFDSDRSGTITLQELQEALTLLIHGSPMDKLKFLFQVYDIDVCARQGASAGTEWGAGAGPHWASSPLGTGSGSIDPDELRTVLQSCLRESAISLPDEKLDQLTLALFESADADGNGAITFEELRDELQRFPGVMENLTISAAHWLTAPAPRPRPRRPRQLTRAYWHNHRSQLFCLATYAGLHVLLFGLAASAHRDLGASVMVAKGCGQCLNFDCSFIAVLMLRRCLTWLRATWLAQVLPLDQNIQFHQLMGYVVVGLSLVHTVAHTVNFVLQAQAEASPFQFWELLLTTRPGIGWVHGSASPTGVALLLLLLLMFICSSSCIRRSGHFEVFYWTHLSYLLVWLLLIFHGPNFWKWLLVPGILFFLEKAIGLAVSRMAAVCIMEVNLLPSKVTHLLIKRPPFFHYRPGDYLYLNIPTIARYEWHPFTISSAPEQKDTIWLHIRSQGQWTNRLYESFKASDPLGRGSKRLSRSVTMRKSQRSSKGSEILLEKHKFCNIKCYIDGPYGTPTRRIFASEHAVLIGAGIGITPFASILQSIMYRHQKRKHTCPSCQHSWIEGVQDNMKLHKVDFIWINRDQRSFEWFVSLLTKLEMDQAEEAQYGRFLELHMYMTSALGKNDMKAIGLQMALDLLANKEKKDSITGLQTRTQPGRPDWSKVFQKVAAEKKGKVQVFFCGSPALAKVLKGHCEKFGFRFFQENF
SMILES,z-score [1],composite z-score [2],z-score [3],z-score [4],z-score [5],z-score [6],z-score [7],z-score [8],z-score [9],z-score [10],z-score [11],z-score [12],z-score [13],z-score [14],z-score [15],z-score [16],z-score [17],z-score [18],z-score [19],z-score [20]
COC(=O)C1=C(C)N(Cc2ccccc2)[C@]23O[C@](C(=O)OC)(C(=O)N2[C@@H]1c1ccccc1)[C@H]1C(=O)N(c2ccccc2)C(=O)[C@H]13,-0.371 (inactive) and 0.644 (inactive),-0.139 and -0.0046,0.729 (inactive) and 0.997 (inactive),0.626 (inactive) and -1.04 (inactive),1.17 (inactive) and 2.21 (inactive),-0.0207 (inactive) and -1.23 (inactive),-0.103 and 0.506,0.983 (inactive) and 0.108 (inactive),0.632 (inactive) and 1.27 (inactive),1.07 and 0.999,0.0342 and 1.13,0.513 and 1.12,-0.254 and -0.339,0.149 and 0.0697,-0.483 and 0.292,0.369 and 0.573,0.658 (inactive) and 0.885 (inactive),-0.749 and -0.197,0.702 and 0.235,0.376 (inactive) and -0.0028 (inactive)
C=CCN(C(=O)C1N(CCOCCO)C(=O)C2C(C(=O)O)C3C=CC21O3)C(C)(C)C (stereo not given),-0.265 (inactive) and -0.45 (inactive),-0.161 and -0.695,0.901 (inactive) and -0.5 (inactive),0.264 (inactive) and 0.438 (inactive),-0.944 (inactive) and -0.84 (inactive),-0.305 (inactive) and -0.108 (inactive),0.0267 and 0.353,0.388 (inactive) and 0.883 (inactive),0.292 (inactive) and -0.3 (inactive),1.19 and -0.295,-0.186 and -0.328,0.0948 and -1.23,0.108 and 0.442,1.01 and 0.916,-0.114 and 0.817,-0.58 and -0.767,-0.693 (inactive) and -0.523 (inactive),-0.691 and 0.591,1.93 and 0.501,0.161 (inactive) and -0.73 (inactive)
C=CCN(C(=O)C1N(c2ccc(CCO)cc2)C(=O)C2C(C(=O)O)C3C=CC21O3)c1ccc(OC)cc1 (stereo not given),-0.0883 (inactive) and 1.76 (inactive),-0.147 and -0.216,2.34 (inactive) and 0.289 (inactive),0.752 (inactive) and -0.136 (inactive),-0.0787 (inactive) and -0.0798 (inactive),0.258 (inactive) and 0.284 (inactive),0.0631 and 2.4,1.27 (inactive) and -0.00582 (inactive),-1.05 (inactive) and -0.234 (inactive),2.64 and -0.701,0.414 and -0.783,0.432 and 0.014,-0.535 and -0.905,1.02 and 1.1,-0.0159 and 0.492,-0.19 and -0.0346,-0.246 (inactive) and -0.356 (inactive),-0.0146 and 0.609,-0.358 and 0.691,-1.23 (inactive) and 0.468 (inactive)
C=CCN(C(=O)C(c1cccs1)N(C(=O)/C=C\C(=O)O)c1c(Cl)cccc1CO)C(C)(C)C (stereo not given),-0.773 (inactive) and -1.1 (inactive),0.045 and 0.192,0.294 (inactive) and 0.153 (inactive),-0.0344 (inactive) and -0.313 (inactive),-0.741 (inactive) and -0.659 (inactive),-0.134 (inactive) and -0.0608 (inactive),-0.483 and -0.409,0.239 (inactive) and 0.261 (inactive),-0.827 (inactive) and -0.628 (inactive),-0.328 and 0.528,0.422 and -0.237,0.0699 and -0.221,-0.0685 and 0.369,0.221 and 0.0812,-0.511 and -0.202,-0.99 and -0.519,0.563 (inactive) and 0.497 (inactive),-0.639 and -0.0626,0.923 and 0.231,-0.493 (inactive) and -0.643 (inactive)
CCCNC(=O)OC[C@H]1O[C@H](CCON=C(C)CCN2CCc3nc(-c4ccccc4)c(-c4ccccc4)cc3C2)C=C[C@@H]1Oc1ccc(OC)cc1,-1.29 (inactive),-0.0054,1.77 (inactive),0.454 (inactive),0.571 (inactive),0.441 (inactive),0.0851,-0.473 (inactive),-2.55 (inactive),-2.17,1.18,0.723,0.27,-0.893,-0.794,4.79,-1.65 (inactive),0.179,0.483,0.444 (inactive)
COC(=O)C1=C(C)N(Cc2ccccc2)[C@]23O[C@](C(=O)OC)(C(=O)N2[C@@H]1c1ccccc1)[C@H]1CCCC(=O)[C@H]13,0.0211 (inactive) and -0.587 (inactive),-0.0559 and 0.101,1.12 (inactive) and 0.466 (inactive),0.314 (inactive) and 0.0982 (inactive),0.0988 (inactive) and 0.882 (inactive),0.0037 (inactive) and -1.37 (inactive),-0.0731 and 2.28,-2.97 (inactive) and -0.233 (inactive),0.743 (inactive) and 0.178 (inactive),0.244 and -0.624,0.144 and -0.51,0.474 and 0.827,-0.336 and -0.818,-3.25 and -1.15,-1.18 and -0.337,0.662 and 0.827,1.33 (inactive) and 0.966 (inactive),-0.736 and 0.0334,0.291 and -0.342,0.207 (inactive) and -0.277 (inactive)
